# Laboratory results: publication PMC7862700, “An all-to-all approach to the identification of sequence-specific readers for epigenetic DNA modifications on cytosine”
# How the values were obtained:
# Test in all cases: DAPPL (digital affinity profiling via proximity ligation, sequencing); 10 mM Tris-HCl pH 7.5, 50 mM NaCl, 1 mM DTT, 4% glycerol, room temperature, 30 min; GST-TFs on glutathione beads, 16-mer random dsDNA library, 0.1% formaldehyde crosslink after washing; high values mean tight binding
# [1] = target: T1, FLI1 (Homo sapiens, UniProt Q01543 1-452); conditions: protein: recombinant; tags: N-terminal GST; dsDNA, one strand shown
# T1 sequence: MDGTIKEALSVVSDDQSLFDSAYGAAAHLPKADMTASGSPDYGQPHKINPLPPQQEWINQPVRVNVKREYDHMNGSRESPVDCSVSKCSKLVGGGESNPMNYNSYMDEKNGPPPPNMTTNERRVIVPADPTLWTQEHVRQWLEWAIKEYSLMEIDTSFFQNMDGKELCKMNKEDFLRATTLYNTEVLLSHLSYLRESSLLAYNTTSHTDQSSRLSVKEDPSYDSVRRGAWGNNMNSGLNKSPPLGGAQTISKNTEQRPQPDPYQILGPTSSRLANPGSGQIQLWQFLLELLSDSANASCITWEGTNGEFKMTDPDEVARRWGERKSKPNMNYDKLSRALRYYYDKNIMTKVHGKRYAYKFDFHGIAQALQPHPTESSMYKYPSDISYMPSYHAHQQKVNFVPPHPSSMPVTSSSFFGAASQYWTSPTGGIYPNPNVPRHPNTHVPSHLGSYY
# How it was run: (§1)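 In yeast, human transcription factors were expressed with a GST fusion, then pulled down on glutathione beads and given DNA barcodes. Pooled with a tag-only sample, they were exposed to 200 nmole of a 16-mer random double-stranded DNA library (Tris/NaCl/DTT/glycerol buffer, room temperature, 30 min), washed, crosslinked with 0.1% formaldehyde, proximity-ligated using BsaI/T4 ligase for 1 h at 37 °C, PCR-amplified and read on an Illumina NextSeq500. Each hexamer's frequency of reads for a factor, divided by the matching frequency for the tag-only sample, gives the binding signal.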
# [2] = target: T2, ELK1 (Homo sapiens, UniProt P19419 1-428); conditions: protein: recombinant; tags: N-terminal GST; dsDNA, one strand shown
# T2 sequence: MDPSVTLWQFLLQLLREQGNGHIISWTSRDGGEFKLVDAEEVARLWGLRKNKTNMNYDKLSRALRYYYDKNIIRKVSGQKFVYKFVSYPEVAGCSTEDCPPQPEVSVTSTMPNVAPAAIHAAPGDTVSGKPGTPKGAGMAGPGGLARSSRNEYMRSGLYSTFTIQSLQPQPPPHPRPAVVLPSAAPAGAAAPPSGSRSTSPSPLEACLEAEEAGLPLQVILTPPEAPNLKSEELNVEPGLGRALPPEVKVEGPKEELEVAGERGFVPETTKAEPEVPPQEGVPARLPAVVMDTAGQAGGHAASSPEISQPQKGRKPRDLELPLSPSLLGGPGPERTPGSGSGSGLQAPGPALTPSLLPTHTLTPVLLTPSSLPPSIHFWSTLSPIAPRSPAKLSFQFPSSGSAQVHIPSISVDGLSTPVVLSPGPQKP
# How it was run: as §1
# [3] = target: T3, GABPA (Homo sapiens, UniProt Q06546 1-454); conditions: protein: recombinant; tags: N-terminal GST; dsDNA, one strand shown
# T3 sequence: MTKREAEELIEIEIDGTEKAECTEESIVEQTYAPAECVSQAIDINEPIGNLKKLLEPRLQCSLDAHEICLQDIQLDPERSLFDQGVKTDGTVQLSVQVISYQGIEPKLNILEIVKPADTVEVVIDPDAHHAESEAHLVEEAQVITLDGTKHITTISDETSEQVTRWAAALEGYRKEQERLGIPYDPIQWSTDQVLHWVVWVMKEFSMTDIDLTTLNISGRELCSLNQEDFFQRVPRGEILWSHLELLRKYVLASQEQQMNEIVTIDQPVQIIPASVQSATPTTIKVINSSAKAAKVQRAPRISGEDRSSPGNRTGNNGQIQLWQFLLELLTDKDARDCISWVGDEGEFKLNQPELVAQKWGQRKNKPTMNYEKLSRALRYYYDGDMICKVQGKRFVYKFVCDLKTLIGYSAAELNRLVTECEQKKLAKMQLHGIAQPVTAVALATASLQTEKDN
# How it was run: as §1
# [4] = target: T4, ETV2 (Homo sapiens, UniProt O00321 1-342); conditions: protein: recombinant; tags: N-terminal GST; dsDNA, one strand shown
# T4 sequence: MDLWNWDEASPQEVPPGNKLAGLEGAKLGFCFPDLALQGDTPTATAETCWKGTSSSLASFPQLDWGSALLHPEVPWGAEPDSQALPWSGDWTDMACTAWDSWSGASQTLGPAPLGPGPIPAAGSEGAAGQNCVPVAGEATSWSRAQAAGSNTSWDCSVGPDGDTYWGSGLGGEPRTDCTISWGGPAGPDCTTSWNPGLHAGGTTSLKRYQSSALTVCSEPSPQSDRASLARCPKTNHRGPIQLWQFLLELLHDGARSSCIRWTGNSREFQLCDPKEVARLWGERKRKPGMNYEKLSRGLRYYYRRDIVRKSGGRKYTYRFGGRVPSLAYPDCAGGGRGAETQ
# How it was run: as §1
# [5] = target: T5, ELF3 (Homo sapiens, UniProt P78545 1-371); conditions: protein: recombinant; tags: N-terminal GST; dsDNA, one strand shown
# T5 sequence: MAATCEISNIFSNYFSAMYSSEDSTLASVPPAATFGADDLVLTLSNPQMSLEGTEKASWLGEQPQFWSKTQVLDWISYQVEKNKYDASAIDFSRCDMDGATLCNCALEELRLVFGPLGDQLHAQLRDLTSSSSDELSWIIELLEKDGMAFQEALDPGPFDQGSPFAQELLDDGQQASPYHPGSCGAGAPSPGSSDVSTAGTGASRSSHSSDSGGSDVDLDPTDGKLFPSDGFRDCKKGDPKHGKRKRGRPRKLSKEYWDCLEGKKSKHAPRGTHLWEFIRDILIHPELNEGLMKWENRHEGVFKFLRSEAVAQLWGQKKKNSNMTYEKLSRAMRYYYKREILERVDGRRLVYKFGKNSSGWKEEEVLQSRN
# How it was run: as §1
# [6] = target: HSF1 (Homo sapiens, UniProt Q00613 1-529); conditions: protein: recombinant; tags: N-terminal GST; chain copies: 3; dsDNA, one strand shown
# Chain of HSF1 (Q00613 whole entry): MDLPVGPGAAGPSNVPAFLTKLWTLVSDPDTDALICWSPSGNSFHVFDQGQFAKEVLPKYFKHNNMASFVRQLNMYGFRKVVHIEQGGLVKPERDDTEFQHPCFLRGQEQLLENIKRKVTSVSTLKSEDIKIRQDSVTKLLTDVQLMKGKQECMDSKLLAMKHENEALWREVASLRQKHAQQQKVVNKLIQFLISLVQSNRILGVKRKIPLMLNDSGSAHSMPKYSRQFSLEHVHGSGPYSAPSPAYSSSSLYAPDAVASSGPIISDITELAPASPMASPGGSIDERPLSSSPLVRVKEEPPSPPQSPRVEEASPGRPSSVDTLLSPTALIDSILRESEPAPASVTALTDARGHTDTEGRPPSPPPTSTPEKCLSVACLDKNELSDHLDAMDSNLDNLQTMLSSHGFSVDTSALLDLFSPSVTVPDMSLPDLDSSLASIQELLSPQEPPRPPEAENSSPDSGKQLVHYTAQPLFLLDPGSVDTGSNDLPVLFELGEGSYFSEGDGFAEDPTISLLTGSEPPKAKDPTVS
# How it was run: as §1
sequence,measurement,setting,value
GACCGC,binding signal,[1],"1.06 fold enrichment (6-mer frequency, TF over GST control)"
same,binding signal,[2],"1.01 fold enrichment (6-mer frequency, TF over GST control)"
same,binding signal,[3],"1.06 fold enrichment (6-mer frequency, TF over GST control)"
same,binding signal,[4],"1.03 fold enrichment (6-mer frequency, TF over GST control)"
same,binding signal,[5],"1.01 fold enrichment (6-mer frequency, TF over GST control)"
AGGAAT,binding signal,[6],"1.01 fold enrichment (6-mer frequency, TF over GST control)"
ACAGAA,binding signal,[6],"1.27 fold enrichment (6-mer frequency, TF over GST control)"
